# From ChEMBL document CHEMBL1961873, “Compounds: GSK PKIS; Assays: Nanosyn kinase panel” (2012)
# Target: Tyrosine-protein kinase BTK (Homo sapiens) (UniProt Q06187)
# Details: at 0.1 µM
# Sequence of Tyrosine-protein kinase BTK (Homo sapiens) (Q06187 whole entry): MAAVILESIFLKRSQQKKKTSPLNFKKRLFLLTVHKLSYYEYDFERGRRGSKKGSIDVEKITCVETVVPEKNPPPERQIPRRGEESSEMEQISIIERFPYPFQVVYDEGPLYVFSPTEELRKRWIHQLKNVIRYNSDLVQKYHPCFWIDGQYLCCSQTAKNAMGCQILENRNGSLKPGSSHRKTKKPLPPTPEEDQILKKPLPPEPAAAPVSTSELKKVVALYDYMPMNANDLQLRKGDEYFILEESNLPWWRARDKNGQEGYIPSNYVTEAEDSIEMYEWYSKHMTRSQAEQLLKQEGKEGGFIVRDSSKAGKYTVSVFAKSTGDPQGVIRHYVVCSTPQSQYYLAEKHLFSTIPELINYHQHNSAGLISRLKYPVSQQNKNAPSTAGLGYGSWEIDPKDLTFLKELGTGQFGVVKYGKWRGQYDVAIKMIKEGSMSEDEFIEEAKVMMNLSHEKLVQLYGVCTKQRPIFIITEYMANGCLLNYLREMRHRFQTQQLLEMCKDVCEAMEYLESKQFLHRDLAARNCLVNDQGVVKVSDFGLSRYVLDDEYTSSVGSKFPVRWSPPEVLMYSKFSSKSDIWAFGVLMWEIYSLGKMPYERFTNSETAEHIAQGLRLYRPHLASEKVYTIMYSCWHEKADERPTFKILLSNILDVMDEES
row,Compound,inhibition [%]
1,CC(=O)Nc1cccc(C#Cc2cncnc2Nc2ccc(OCc3cccc(F)c3)c(Cl)c2)c1,2.74
2,Nc1nc(-c2cccc(Cl)c2)c(-c2ccc3ncccc3n2)s1,0.83
3,CNC(=O)c1cncc(/C=C/c2ccccc2Cl)c1,1.39
4,CCn1c(-c2nonc2N)nc2c(C#CC(C)(C)O)ncc(OC3CCNCC3)c21,0.17
5,CCn1c(-c2nonc2N)nc2ccccc21,1.6
6,Cc1ccc(O)cc1Nc1ccnc2cc(-c3ccccn3)ccc12,4.79
7,Nc1ncc(-c2cccc(S(N)(=O)=O)c2)c2scc(-c3ccc(F)c(Cl)c3)c12,3.15
8,COc1cc2c(cc1Nc1nc(Nc3ccsc3C(N)=O)c3cc[nH]c3n1)N(C(=O)CN(C)C)CCC2(C)C,0.08
9,COc1ccc2[nH]c3c4[nH]c5ccc(OC)cc5c4c4c(c3c2c1)C(=O)NC4=O,0.07
10,Fc1ccc(-c2nn3ccccc3c2-c2ccncc2)cc1,-2.02
11,COc1ccc(-c2cc(-c3c[nH]nc3-c3ccccn3)ccn2)cc1,2.09
12,c1cc(-c2cnn3nc(N4CCOCC4)ccc23)nc(NC2CC2)n1,1.63
13,NS(=O)(=O)c1ccc(Nc2ncc(-c3ccccc3)o2)cc1,0
14,CCN(CC)S(=O)(=O)c1ccc(OC)c(Nc2ncc(-c3ccccc3)o2)c1,2.59
15,CC(=O)NCc1cccc(C#Cc2cncnc2Nc2ccc(OCc3cccc(F)c3)c(Cl)c2)c1,-1.42
16,COc1ccc(-c2oc3ncnc(N)c3c2-c2ccc(NC(=O)Nc3cc(C(F)(F)F)ccc3F)cc2)cc1,1.43
17,CCn1cc(-c2ccnc3[nH]ccc23)c(-c2cccc(NC(=O)Nc3ccc(OCc4ccccc4)cc3)c2)n1,0.34

# Target: Tyrosine-protein kinase BTK (Homo sapiens) (UniProt Q06187)
# Details: at 1 µM
row,Compound,inhibition [%]
1,O=C(Nc1n[nH]c2cc(-c3ccc(F)cc3)ccc12)C1CC1,-0.88
2,CNC(=O)c1cccc(C#Cc2cncnc2Nc2ccc(OCc3cccc(F)c3)c(Cl)c2)c1,-0.29
3,COc1cccc(-c2c[nH]c3c(N/N=C/c4ccncc4)ncnc23)c1,2.48
4,CCn1c(-c2nonc2N)nc2cnc(Oc3cccc(NC(=O)c4ccc(N(C)C)cc4)c3)cc21,-0.69
5,COc1ccc(-c2cc3c(N)ncnc3o2)cc1,-0.38
6,c1ccc(-c2nc3n(c2-c2ccc4c(c2)OCO4)CCC3)nc1,-1.35
7,FC(F)(F)c1cccc(-c2nn3ncccc3c2-c2ccnc(Nc3ccc4c(c3)OCCO4)n2)c1,2.88
8,CC(C)COC(=O)c1ccc2c(c1)/C(=C/Nc1ccc(S(N)(=O)=O)cc1)C(=O)N2,-1.1
9,COc1ccc(-c2nn3ncccc3c2-c2ccnc(Nc3ccc4c(c3)OCCO4)n2)cc1,3.53
10,CN1CCC(n2cnc(-c3ccc(F)cc3)c2-c2ccnc(N)n2)CC1,0.93
11,N#Cc1c(NC(=O)c2ccc(F)cc2)sc2c1CCCC2,-0.45
12,COC(=O)Nc1nc2ccc(S(=O)(=O)c3ccc(NC(=O)Nc4cc(C(F)(F)F)ccc4F)cc3)cc2[nH]1,0.94
13,NS(=O)(=O)c1ccc(N/N=C2\C(=O)Nc3ccc4ncccc4c32)cc1,13
14,[O-][S+]1CCN(Cc2ccc(-c3ccc4ncnc(Nc5ccc(OCc6cccc(F)c6)c(Cl)c5)c4c3)o2)CC1,0.99
15,Cc1cccc2c1NC(=O)/C2=N\Nc1ccc(S(N)(=O)=O)cc1,1.48
16,CS(=O)(=O)CCNCc1ccc(-c2ccc3ncnc(Nc4ccc(OCc5ccccc5)c(C(F)(F)F)c4)c3c2)o1,1.16
17,CC(=O)Nc1cccc(C#Cc2cncnc2Nc2ccc(OCc3cccc(F)c3)c(Cl)c2)c1,5.12
18,Nc1nc(-c2cccc(Cl)c2)c(-c2ccc3ncccc3n2)s1,-0.84
19,CNC(=O)c1cncc(/C=C/c2ccccc2Cl)c1,2.01
20,CCn1c(-c2nonc2N)nc2c(C#CC(C)(C)O)ncc(OC3CCNCC3)c21,0.56
21,CCn1c(-c2nonc2N)nc2ccccc21,2.63
22,Cc1ccc(O)cc1Nc1ccnc2cc(-c3ccccn3)ccc12,34.5
23,Nc1ncc(-c2cccc(S(N)(=O)=O)c2)c2scc(-c3ccc(F)c(Cl)c3)c12,25.1
24,COc1cc2c(cc1Nc1nc(Nc3ccsc3C(N)=O)c3cc[nH]c3n1)N(C(=O)CN(C)C)CCC2(C)C,1.1
25,COc1ccc2[nH]c3c4[nH]c5ccc(OC)cc5c4c4c(c3c2c1)C(=O)NC4=O,8.32
26,Fc1ccc(-c2nn3ccccc3c2-c2ccncc2)cc1,-1.29
27,COc1ccc(-c2cc(-c3c[nH]nc3-c3ccccn3)ccn2)cc1,1.28
28,c1cc(-c2cnn3nc(N4CCOCC4)ccc23)nc(NC2CC2)n1,2.33
